Here are results for 5 compounds from PubChem BioAssay (EPA / NIEHS).

A word on the AC50: it is the concentration giving half of the maximal activity seen.

Holding throughout (conditions): mRNA level, 48 h; actives raise or lower the signal
Read-out in test [1]: Interleukin 6 Receptor (IL6R), IL6R (gene 3570)
Description: LTEA_HepaRG_IL6R: Life Technologies and Expression Analysis (LTEA) Assay for Interleukin 6 Receptor (IL6R) using HepaRG (AID 2283510). The essentials: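 Differentiated HepaRG cells, plated 48 h, then exposed in duplicate for 48 h in serum-free induction medium to 8 half-log concentrations (top 100 uM, 0.5% DMSO). IL6R mRNA measured by TaqMan qRT-PCR, normalized to ACTB/GAPDH/POLR2A; bidirectional fit vs DMSO.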

Read-out in test [2]: Potassium channel subfamily K member 1 (KCNK1), KCNK1 (gene 3775)
Description: LTEA_HepaRG_KCNK1: Life Technologies and Expression Analysis (LTEA) Assay for Potassium channel subfamily K member 1 (KCNK1) using HepaRG (AID 2283511). The essentials:
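Gain or loss of KCNK1 mRNA is the read-out, quantified by qRT-PCR against three housekeeping genes after 48 h chemical treatment of human HepaRG liver cells. Concentrations ran from 100 uM downward in half-log steps, vehicle 0.5% DMSO.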

Read-out in test [3]: Keratin 19 (KRT19), KRT19 (gene 3880)
Description: LTEA_HepaRG_KRT19: Life Technologies and Expression Analysis (LTEA) Assay for Keratin 19 (KRT19) using HepaRG (AID 2283512). The method in brief: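 Gene-expression endpoint in the human liver line HepaRG after 48 h exposure to up to 100 uM test chemical with 0.5% DMSO vehicle; KRT19 mRNA by qRT-PCR, analyzed bidirectionally versus DMSO.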

Read-out in test [4]: JUN Transcription Factor, JUN (gene 3725)
Description: LTEA_HepaRG_JUN: Life Technologies and Expression Analysis (LTEA) Assay for JUN Transcription Factor using HepaRG (AID 2283513). The method in brief:
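HepaRG cells, 48 h post-plating, exposed 48 h in serum-free induction medium to 8-point half-log series (top 100 uM, 0.5% DMSO), duplicate; mRNA by qRT-PCR (TaqMan, Fluidigm), normalized to ACTB/GAPDH/POLR2A; bidirectional fit vs DMSO.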

Read-out in test [5]: Lipase C (LIPC), LIPC (gene 3990)
Description: LTEA_HepaRG_LIPC: Life Technologies and Expression Analysis (LTEA) Assay for Lipase C (LIPC) using HepaRG (AID 2283514). The method in brief:
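Read-out is LIPC transcript level by TaqMan qRT-PCR, normalized to three housekeeping genes, after 48 h chemical treatment of human HepaRG liver cells. Curves span eight concentrations topping at 100 uM; activity in either direction scored relative to 0.5% DMSO.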

Read-out in test [6]: Lipoprotein lipase (LPL), LPL (gene 4023)
Description: LTEA_HepaRG_LPL: Life Technologies and Expression Analysis (LTEA) Assay for Lipoprotein lipase (LPL) using HepaRG (AID 2283515). The method in brief: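 Read-out is LPL transcript level by qRT-PCR, normalized to three housekeeping genes and fitted bidirectionally against the DMSO control. Human HepaRG cells received chemicals for 48 h at up to 100 uM.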

Read-out in test [7]: MicroRNA 122 (MIR122), gene 406906
Description: LTEA_HepaRG_MIR122: Life Technologies and Expression Analysis (LTEA) Assay for MicroRNA 122 (MIR122) using HepaRG (AID 2283516). Further: the transcript read is the microRNA miR-122. The method in brief:
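Differentiated human HepaRG cells in serum-free induction medium exposed 48 h to 8 half-log concentrations from 100 uM in 0.5% DMSO, duplicate. MIR122 quantified by Fluidigm TaqMan qRT-PCR, normalised to ACTB, GAPDH, POLR2A; fold change fitted bidirectionally versus DMSO.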

Read-out in test [8]: matrix metalloproteinase-10 (MMP10), MMP10 (gene 4319)
Description: LTEA_HepaRG_MMP10: Life Technologies and Expression Analysis (LTEA) Assay for matrix metalloproteinase-10 (MMP10) using HepaRG (AID 2283517). The method in brief: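 Gain or loss of MMP10 mRNA is fitted relative to the 0.5% DMSO vehicle. The human hepatic line HepaRG receives a 48-hour serum-free exposure, in duplicate, with a maximum concentration of 100 uM.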

Read-out in another test: MYC, MYC (gene 4609)
Description: LTEA_HepaRG_MYC: Life Technologies and Expression Analysis (LTEA) Assay for MYC using HepaRG (AID 2283518). The method in brief:
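Cells are thawed, plated and cultured 48 h, then treated for 48 h with test chemicals (eight half-log concentrations from 100 uM, 0.5% DMSO vehicle). RNA is isolated and MYC expression quantified by qRT-PCR against three housekeeping genes.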

Read-out in test [9]: matrix metalloproteinase-3 (MMP3), MMP3 (gene 4314)
Description: LTEA_HepaRG_MMP3: Life Technologies and Expression Analysis (LTEA) Assay for matrix metalloproteinase-3 (MMP3) using HepaRG (AID 2283519). The essentials:
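HepaRG, human; 48 h dosing, 8 conc. (max 100 uM, half-log), duplicate, 0.5% DMSO. Readout: MMP3 transcript by Fluidigm TaqMan qRT-PCR, ACTB/GAPDH/POLR2A-normalised. Gain or loss fitted vs DMSO.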

Read-out in test [10]: Paternally Expressed 10 (PEG10), PEG10 (gene 23089)
Description: LTEA_HepaRG_PEG10: Life Technologies and Expression Analysis (LTEA) Assay for Paternally Expressed 10 (PEG10) using HepaRG (AID 2283520). The essentials: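 Differentiated HepaRG cells exposed 48 h in serum-free induction medium to eight half-log concentrations topping at 100 uM, 0.5% DMSO, in duplicate. PEG10 mRNA quantified by TaqMan qRT-PCR, normalized to ACTB, GAPDH and POLR2A; bidirectional fit versus DMSO.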

Read-out in test [11]: Protein phosphatase 2A (PPP2R4), PTPA (gene 5524)
Description: LTEA_HepaRG_PPP2R4: Life Technologies and Expression Analysis (LTEA) Assay for Protein phosphatase 2A (PPP2R4) using HepaRG (AID 2283522). The essentials: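 Differentiated human HepaRG cells in serum-free induction medium were exposed 48 h to 8 concentrations (top 100 µM, half-log steps, duplicate) in 0.5% DMSO. PPP2R4 mRNA was measured by TaqMan qRT-PCR, normalised to ACTB, GAPDH and POLR2A, and fitted bidirectionally versus DMSO.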

Read-out in test [12]: Phosphatase and tensin (PTEN), PTEN (gene 5728)
Description: LTEA_HepaRG_PTEN: Life Technologies and Expression Analysis (LTEA) Assay for Phosphatase and tensin (PTEN) using HepaRG (AID 2283523). The method in brief:
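Read-out is PTEN transcript level by multiplexed TaqMan qRT-PCR after 48 h chemical treatment of human HepaRG cultures in serum-free induction medium. Concentrations spanned 100 uM downward in half-log steps, 0.5% DMSO throughout; activity fitted in both directions against vehicle.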

Read-out in test [13]: solute carrier (SLC22A1), SLC22A1 (gene 6580)
Description: LTEA_HepaRG_SLC22A1: Life Technologies and Expression Analysis (LTEA) Assay for solute carrier (SLC22A1) using HepaRG (AID 2283524). The method in brief: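 HepaRG (human liver line), 48 h dosing in serum-free induction medium; 8 conc., half-log down from 100 uM, 0.5% DMSO vehicle, duplicates. Endpoint: SLC22A1 mRNA, qRT-PCR, housekeeping-normalized; gain/loss fit vs DMSO.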

Read-out in test [14]: Pyruvate Dehydrogenase Kinase 4 (PDK4), PDK4 (gene 5166)
Description: LTEA_HepaRG_PDK4: Life Technologies and Expression Analysis (LTEA) Assay for Pyruvate Dehydrogenase Kinase 4 (PDK4) using HepaRG (AID 2283525). The method in brief: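 In this multiplexed human HepaRG expression assay, cells are treated 48 h with test chemicals across an eight-point range starting at 100 uM. PDK4 mRNA changes, normalized to ACTB/GAPDH/POLR2A, are fitted in both directions relative to vehicle.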

Read-out in test [15]: NAD(P)H dehydrogenase [quinone] 1 (NQO1), NQO1 (gene 1728)
Description: LTEA_HepaRG_NQO1: Life Technologies and Expression Analysis (LTEA) Assay for NAD(P)H dehydrogenase [quinone] 1 (NQO1) using HepaRG (AID 2283526). The essentials:
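Differentiated human HepaRG cells in serum-free induction medium, dosed in duplicate for 48 h at 8 half-log concentrations up to 100 uM in 0.5% DMSO. NQO1 mRNA by qRT-PCR normalized to ACTB, GAPDH, POLR2A; bidirectional fit versus DMSO baseline.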

Read-out in test [16]: Nuclear factor erythroid 2-related factor 2 (Homo sapiens) (UniProt Q16236)
Description: LTEA_HepaRG_NFE2L2: Life Technologies and Expression Analysis (LTEA) Assay for Nuclear factor erythroid 2-related factor 2 (NFE2L2) Transcription Factor using HepaRG (AID 2283527). The essentials: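 Transcript level of NFE2L2 is the read-out, measured by microfluidic TaqMan qRT-PCR and normalized to three housekeeping genes. Human HepaRG cultures received test chemical for 48 h at up to 100 uM in half-log steps. Gain or loss of signal is fitted relative to 0.5% DMSO.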

Read-out in test [17]: succinate dehydrogenase complex iron sulfur subunit B (SDHB), SDHB (gene 6390)
Description: LTEA_HepaRG_SDHB: Life Technologies and Expression Analysis (LTEA) Assay for succinate dehydrogenase complex iron sulfur subunit B (SDHB) using HepaRG (AID 2283528). The essentials:
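SDHB transcript level read by TaqMan qRT-PCR, housekeeping-normalised (ACTB, GAPDH, POLR2A), after 48 h chemical treatment of plated HepaRG cells; eight concentrations top 100 uM, half-log steps, 0.5% DMSO, duplicates; fitted both directions against DMSO.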

Read-out in test [18]: Signal transducer and activator of transcription 3 (Homo sapiens) (UniProt P40763)
Description: LTEA_HepaRG_STAT3: Life Technologies and Expression Analysis (LTEA) Assay for Signal transducer and activator of transcription (STAT3) using HepaRG (AID 2283529). The method in brief:
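Read-out is STAT3 mRNA level by qRT-PCR, normalized to three housekeeping genes, in human HepaRG liver cells treated for 48 h. Concentrations ran from 100 uM downward in half-log steps; curves were fitted for gain or loss relative to 0.5% DMSO.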

The source made the active and inactive calls. How the source made its calls: active means hit-call score of the fitted dose curve at least 0.9, where 1 is the maximum; inactive means score below 0.9.

Signal transducer and activator of transcription 3 (Homo sapiens), sequence (P40763 whole entry, looked up): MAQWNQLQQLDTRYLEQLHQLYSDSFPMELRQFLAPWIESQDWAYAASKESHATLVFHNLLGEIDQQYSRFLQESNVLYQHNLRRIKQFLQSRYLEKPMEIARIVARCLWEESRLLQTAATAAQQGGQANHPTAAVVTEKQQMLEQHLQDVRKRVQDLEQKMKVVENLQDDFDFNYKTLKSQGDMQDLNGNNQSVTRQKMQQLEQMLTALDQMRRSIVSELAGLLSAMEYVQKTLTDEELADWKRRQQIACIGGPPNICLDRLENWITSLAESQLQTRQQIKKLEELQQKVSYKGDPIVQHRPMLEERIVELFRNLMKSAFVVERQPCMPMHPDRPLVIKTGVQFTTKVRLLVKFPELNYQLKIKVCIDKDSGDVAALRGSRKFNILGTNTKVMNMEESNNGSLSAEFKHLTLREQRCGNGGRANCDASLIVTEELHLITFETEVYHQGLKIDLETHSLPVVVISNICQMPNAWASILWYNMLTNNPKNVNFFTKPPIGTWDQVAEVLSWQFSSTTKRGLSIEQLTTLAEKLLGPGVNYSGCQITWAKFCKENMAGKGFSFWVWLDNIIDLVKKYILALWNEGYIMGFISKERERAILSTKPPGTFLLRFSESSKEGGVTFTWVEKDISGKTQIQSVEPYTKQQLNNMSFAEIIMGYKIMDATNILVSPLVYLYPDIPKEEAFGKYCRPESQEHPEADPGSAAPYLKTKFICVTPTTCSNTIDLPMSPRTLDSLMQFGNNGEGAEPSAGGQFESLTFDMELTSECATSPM
Nuclear factor erythroid 2-related factor 2 (Homo sapiens), sequence (Q16236 whole entry, looked up): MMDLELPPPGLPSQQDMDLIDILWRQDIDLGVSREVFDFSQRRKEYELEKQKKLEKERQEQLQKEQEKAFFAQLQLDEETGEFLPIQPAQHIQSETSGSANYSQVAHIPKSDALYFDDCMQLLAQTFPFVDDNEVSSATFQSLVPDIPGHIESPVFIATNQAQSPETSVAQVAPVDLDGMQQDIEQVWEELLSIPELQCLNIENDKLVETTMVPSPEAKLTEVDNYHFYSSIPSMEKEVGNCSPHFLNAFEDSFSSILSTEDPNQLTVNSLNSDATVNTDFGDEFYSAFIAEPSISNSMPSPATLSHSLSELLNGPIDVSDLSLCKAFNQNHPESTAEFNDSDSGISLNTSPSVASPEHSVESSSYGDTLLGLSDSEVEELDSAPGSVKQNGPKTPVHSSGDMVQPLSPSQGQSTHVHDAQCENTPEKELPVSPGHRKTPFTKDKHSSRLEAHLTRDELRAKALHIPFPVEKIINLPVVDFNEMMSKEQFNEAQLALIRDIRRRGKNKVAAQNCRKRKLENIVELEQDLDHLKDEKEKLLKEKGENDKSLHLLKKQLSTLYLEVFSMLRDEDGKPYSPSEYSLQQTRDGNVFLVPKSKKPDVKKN

Regarding `CCOc1cc(C(C)(C)C)ccc1C1COC(c2c(F)cccc2F)=N1` (stereo not given), the compound was classed as inactive in [1], in test [2], in test [4], in test [7], in test [8] and in test [9]. The result in [10], in test [11], in [12], in test [13], in test [14] and in test [15] was inactive. The compound was called inactive in test [16], in [17] and in test [18]. For the same compound, the AC50 in test [3] is 4.11 µM (active); in test [5], 33 µM (active); in [6] it was 52.9 µM (active); in the test with MYC, MYC (gene 4609) it was 33 µM (active).

For `COC(=O)NS(=O)(=O)c1ccc(N)cc1`, the compound was called inactive in [1], in [2], in [3], in [4], in test [5] and in test [6]. Besides, the outcome was “inactive” in test [7]; “inactive” in [8]; “inactive” in the test with MYC, MYC (gene 4609); “inactive” in [9]; “inactive” in test [10]; “inactive” in [11]. Further, the compound was classed as inactive in [12], in test [13], in test [14], in test [15], in [16] and in [17]. Further, the call in [18] was inactive.

On to `COc1ccc(-c2ccccc2)cc1NNC(=O)OC(C)C`, for which the call in [1], in test [2], in test [3], in test [4], in [5] and in [6] was inactive. Moreover, the outcome in test [7] is “inactive”; in test [8], “inactive”; with MYC, MYC (gene 4609), “inactive”; in test [9], “inactive”; in test [10] it was “inactive”; in test [11], “inactive”. Besides, the outcome in test [12], in [13], in [14], in test [15], in [16] and in [17] was inactive. In addition, in test [18], the call was inactive.

As to `CC1(C)C(C=C(Cl)Cl)C1C(=O)OC(C#N)c1cccc(Oc2ccccc2)c1` (stereo not given), the call in test [1], in test [2], in [3], in test [4], in test [5] and in [6] was inactive. Further, the outcome was “inactive” in test [7]; “inactive” in test [8]; “inactive” with MYC, MYC (gene 4609); “inactive” in test [9]; “inactive” in test [11]; “inactive” in test [12]. Also, the compound was classed as inactive in test [13], in [15], in test [16], in [17] and in test [18]. Further, the AC50 in [10] and in [14] was 50 µM (active) throughout.

In the case of `Cc1ccc(N=CN(C)C=Nc2ccc(C)cc2C)c(C)c1`, the call in test [1], in [2], in [3], in test [4], in test [5] and in [6] was inactive. The outcome was “inactive” in test [7]; “inactive” in test [8]; “inactive” with MYC, MYC (gene 4609); “inactive” in test [9]; “inactive” in [10]; “inactive” in test [11]. Moreover, the outcome in test [12], in test [13], in test [14], in test [15], in test [16] and in test [17] was inactive. The outcome in test [18] was inactive.
